The supplement of paper PMC6555819

Experiments:
Test in all cases: PBM binding z-score (relative to random genomic background probes); higher = stronger binding; sequences stand for … in GC…GCGATTGACAGCGTAGAATGAAGG
[1] = test system: RARb homodimer (NR concentration 270 nM)
How it was run: (§1)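 Ligand-free nuclear receptor dimers were bound for 1 h to custom Agilent 4×180K protein-binding microarrays. Detection used antibodies against each partner (one per run). Binding z-scores rest on regression-normalized fluorescence, with random background probes as the reference.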

[2] = test system: RARg:RXRa (NR concentration 270 nM, RXRa partner concentration 90 nM)
How it was run: as §1

[3] = test system: RARg homodimer (NR concentration 270 nM)
How it was run: as §1

[4] = test system: RXRa DBDmut IVT, anti-RXR (DBD mutation: RXRa K156A/R161A, NR concentration 90 nM)
How it was run: as §1

[5] = test system: RXRa homodimer (NR concentration 180 nM)
How it was run: as §1

[6] = test system: THRa:RXRa (NR concentration 90 nM, RXRa partner concentration 90 nM)
How it was run: as §1

[7] = test system: THRa homodimer (NR concentration 90 nM)
How it was run: as §1

[8] = test system: VDR homodimer (NR concentration 270 nM)
How it was run: as §1

Sequence	PBM binding z-score [1]	PBM binding z-score [2]	PBM binding z-score [3]	PBM binding z-score [4]	PBM binding z-score [5]	PBM binding z-score [6]	PBM binding z-score [7]	PBM binding z-score [8]
AATACAGGGGCATCGTAGGCCAGAGTACGCACAG	1.13	0.978	1.23	0.834	0.784	2.47	-0.358	1.15
ACTATTAGTTGAGAGGAGGGCAACCGATAGGTTG	1.1	0.586	0.81	0.0671	0.396	1.32	-0.435	0.461
CGTGCTAGGTCATGGTCAGCTAATCTACAGTATG	3.2	3.97	4.74	1.87	2.75	3.12	1.2	0.319
CCTATTGGGCCACGAAAGGTCATTGATTCAGTGA	4.4	4.95	4.66	0.751	5.29	4.08	0.834	2.26
AGTCAAAGTTCATCTAGGTAACGTAAGATATGCT	4.07	5.59	6.2	4.76	4.97	3.05	0.224	4.94
GCAGACAGGTGAAACGCAGGGAACTCAGGGTGGC	-0.128	0.193	0.108	-1.09	0.587	0.258	-0.443	-0.619
ATATGTATGTTAAGGGTCATTCAGGTTGGTTCGC	3.82	3.82	2.66	2.29	4.3	3.36	1.54	3.48
CCTACTTGGCCAAAAAGGTCATTGATGCCGATAA	4.05	4.68	4.19	1.55	5.15	3.18	1.06	3.04
CCGACTGGGGCATGGTTACCATAACGCACAGCCA	-0.189	-0.0426	0.399	-0.99	-0.131	-0.641	-0.739	-0.781
TATACAGGGTCAAAAGCCAGAGTACGAATGTCGA	2.74	4.82	4.2	2.54	5.88	3.04	0.446	2.71
CAAACTAGGTCATTGACAGGACAGTGAATAGTAA	2.83	4.74	4.67	2.28	2.89	2.91	1.01	1.51
TAGCCTAGGTCATTCAGGGGCCAGTATTGAAAGC	3.3	6.04	4.51	2.08	2.72	3.47	0.833	2.03
ACTATTAGTTGAAACGAGGGCAACCGATAGGTTG	1.25	1.01	1.11	0.84	0.792	3.41	0.358	1.1
ATATGTAGGTTACATCCGGGTGATTCAGGCTATG	0.887	1.19	1.11	0.378	1.27	2.07	0.9	0.101
CCTATTAGTTGACCATAAGGGCAATCGAAGCTCG	1.72	1.12	1.22	0.557	0.516	1.47	1.18	1.13
CCTACTGGGCAACGAAAGGTCATTGATTCAGTGA	4.44	4.88	4	0.496	4.73	3.09	0.612	2.35
ACTCGAAGGACAAAGGTCAGAGCTACGCCAGTGA	4.53	5.85	4.94	0.729	4.69	3.02	0.499	0.565
CCAGACAGGTGAGAAGATAACTCAGCCTCGATTA	-0.0712	0.21	0.586	0.0832	0.262	-0.0838	-0.477	-0.188
TCGAGTAGGTAAGTCGGGGCATTCAGCCAACATA	-0.0679	-0.527	-0.571	0.129	-0.331	0.543	-0.297	-0.05

Sequence	PBM binding z-score [1]	PBM binding z-score [2]	PBM binding z-score [3]	PBM binding z-score [4]	PBM binding z-score [5]	PBM binding z-score [6]	PBM binding z-score [7]	PBM binding z-score [8]
ATATGTAGGTTGAGGGTCATTCAGGTTGGTTCGC	3.23	2.89	2.15	1.95	3.62	2.92	1.68	3.74
CAAACTAGGTCAAGGTCAAAGGCGGTTTGTGCCA	5.02	6.14	6.63	3.02	5.77	4.38	3.55	3.92
CGAACTAGGTCATCCAGGACAGTGGATACATTGA	3.05	4.08	4.8	2.01	2.9	3.74	1.96	2.06
TCTAGTTGGTCAGGGAGGTCACACACGACGGGTA	4.42	4.31	3.88	1.08	4.14	3.63	2.88	3.18
TCGAGTAGGTTAGTGGGGGCATTCAGCCAACATA	1.75	1.55	1.14	1.36	1.34	2.29	1.16	3.31
GCTTGTAGATCAAGTTTAAGAAAGACTAAGCTAA	-0.242	-0.195	-0.0872	0.649	-0.236	-0.0932	-0.618	0.27
CCTATTAGTTGACCATAAGGGGAACCGAAGCTCG	0.9	0.438	0.565	0.467	0.236	0.633	0.694	0.895
CCTAGCAGGCCAATCTGGGTCCCTCAAGGCTTGA	-0.121	-0.601	-0.841	-0.491	-0.782	0.746	-0.658	-0.612
TCGAGTAGGTTAGTCGGGGCATTCAACCAACATA	0.661	0.183	0.0739	0.482	0.119	1.28	0.217	0.466
TAGCCTATGTCATGGGCCAGTATACCACGCGAAC	0.149	0.192	0.474	-0.981	0.178	-0.349	-0.74	-0.627
TCACCAAGGTGAGCTGAGGTCGTTGATCCAACTC	1.5	1	0.829	0.546	1.28	4.7	1.49	1.64
CCTCGGAGGACAACAGGAGGTCACAGCTGCCAGA	4.25	4.52	3.89	0.736	3.9	3.81	2.24	2.42
ACAGACAGGTGTGTGAAGGTAACTCAGCTGGACG	-0.271	-0.0907	-0.134	-0.313	0.0111	-0.0622	-0.902	-0.49
ATATGTAGGTTAGCTTGGGTCATTCAGACTAGGC	2.7	2.07	1.67	0.678	1.89	4.29	1.36	1.36
TCATATAGGTAATACAGGCGAAAGTCGGCATCTA	-0.403	0.375	0.171	1.23	0.623	-0.0703	-0.232	-0.187
CTACCAAGGTGACCAAGGTCGTTGATTACTATTC	1.86	1.47	1.08	1.1	1.66	2.92	1.76	2.06
AGCATGAGGTTAAGATCAGGGAAACAGAATACAT	0.891	2.08	1.62	0.954	2.58	2.66	0.635	0.646
CCGACTGGGGCAAAGGTTCCCATACTCAGTACGA	0.64	0.839	0.494	-0.0939	0.724	-0.141	-0.168	-0.00727
GCTGCTAGGTGAGGTTGGTCAGCTAACGGGTACG	0.45	-0.285	-0.239	-0.389	-0.532	0.337	-0.133	-0.159

Sequence	PBM binding z-score [1]	PBM binding z-score [2]	PBM binding z-score [3]	PBM binding z-score [4]	PBM binding z-score [5]	PBM binding z-score [6]	PBM binding z-score [7]	PBM binding z-score [8]
TCTGCTAGGTCAGTTCGTCAGCTAACGAGCTGCC	1.84	2.16	3	0.634	0.516	1.2	-0.388	0.389
TCGAGTAGTTTAGGGGCATTCAGAATGGCGTCGA	0.436	0.014	-0.0825	0.68	0.467	1.33	0.108	1.55
TCTCGGAGGACACGAAAGGTCAGAGCCCGACATC	4.82	4.91	5.5	0.988	3.95	3.67	1.25	1.26
TGAGTGAGGTTAAAGATCAGGGAACGTGGCGTCG	1.06	2.51	1.37	1.05	4.01	2.43	0.575	0.834
TCTTGTAGTTCAAAGGTTAAGAAAGCCGAAGCCT	2.54	4.81	2.39	2.69	6.78	2.53	-0.0884	1.9
CGAACTAGGTCAAGTACAGTGAATCTCCGCACGC	3.33	4.45	5.13	2	3.13	3.03	1.56	1.45
TCGAGTAGGTTAGGGACATTCAGAATGGCGTCGA	0.458	0.15	0.37	0.229	0.221	2	0.953	0.358
GGAACGAGGGCAAGTTGACAGCAGAGTTTGATGG	1.76	1.71	2.41	2.46	1.16	1.17	-0.0541	1.42
TCGAGTAGGTTAGTCGGGGCATTGAGCCAACATA	0.349	-0.11	0.0255	0.159	-0.18	1	-0.457	-0.0737
TAATATAGGTAAAGGTGAAAGTCGAACGATATGA	1.71	1.62	1.66	-0.417	2.32	1.45	0.232	0.489
ACTATTAGTTGACTTAGGGCAACAGATACGACGC	0.775	0.939	1.03	0.406	0.426	1.48	0.0505	0.162
CCAGACAGGTGAAGGGTAACTCAGTCTGGTACGC	0.722	0.492	0.626	-0.69	0.751	0.21	-0.441	-0.55
ACAGACAGGTGAGTAAAGGTAACTCAGCTGGACG	0.365	0.666	0.622	-0.605	0.915	1.67	-0.828	-0.485
TCTAGCAGGCCAGAGGGTCGCTCAAGAGGTACGG	0.452	0.125	0.0431	-0.342	0.375	-0.276	-1.24	-0.526
ACTAGCAGGCCAAGGGTCATTCAAGATTAGTCCG	3.62	4.15	3.24	0.96	4.5	3.12	0.107	2.6
CGGCAAAGTTCAACTAAGGTAACGTAAAGCACGC	4	5.78	6.69	4.36	5.14	5.16	1.33	3.51
TGTCAAAGTTCAAAGCTAACGTAAGTATCCACAC	3.48	5.47	5.72	4.37	4.59	1.76	-0.21	3.56
GCCAGCAGGCCATTTGGGTCACTCAATGACGGGC	1.78	1.14	1.3	-0.31	0.736	1.8	0.516	0.49
